Measured values from PubChem BioAssay (NCI).
The panel holds about 83,000 compounds, 20% with a hit somewhere; the sample as a whole holds those more often.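 Step 1: grow cells in 96-well plates. Step 2: add test compound at a single concentration. Step 3: incubate 48 h. Step 4: record percent growth.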 Activity calls are given as the source filed them.

The compounds below were run on NCI-H322M lung (assay: NCI-60 one-dose screen, 48 h (100 = growth as untreated, 0 = no growth, -100 = all killed)). Conditions: 10 µM.
Experimental: Growth inhibition of the NCI-H322M human Non-Small Cell Lung tumor cell line is measured as a screen for anti-cancer activity. Cells are grown in 96 well plates and exposed to the test compound for 48 hours. Compounds are tested at a single concentration, which is 10^-5 M for most compounds. The reported endpoint is percent growth (GI% or GIPRCNT), where numbers from 0 - 100% represent growth inhibition, and numbers from -100% - 0 represent cell death. For example, a value of 40 represents 60% growth inhibition. A value of 0 means no net growth occurred over the course of the experiment. A value of -40 indicates 40% of cells at the beginning of the experiment died by the end of the experiment. A value of -100 means all cells are dead at the end of the experiment.
NCI-60 Human Tumor Cell Lines Screen was performed using the standard one-dose NCI protocol, which is described in more detail at https://dtp.cancer.gov/discovery_development/nci-60/default.htm.
Compounds with GIPRCNT values below 10 were considered active. Activity score was based on GIPRCNT using the following formula: […]
Score is 0 for GIPRCNT values of 100 or above, 50 for GIPRCNT values of 0, and 100 for GIPRCNT values of -100.
For COc1cc(C(=O)N2CCN(c3ccccc3OC)CC2)c(N)cc1OCCCN1CCN(c2ccccc2OC)CC1, the growth was 100% (inactive).
Nc1c(C(=O)Nc2ccccc2)sc2nc3c(cc12)CCCC3 was tested, and the growth was 56.9% (inactive).
For Nc1nc(-c2ccccc2Cl)cc(-c2ccc(Cl)cc2Cl)n1, the growth was 89.5% (inactive).
For Nc1nc(N=Nc2ccc(O)cc2)cc(=O)[nH]1, the growth was 104% (inactive).
With Cn1c([N+](=O)[O-])cnc1/C=C1\Oc2cc(Cl)ccc2C1=O the growth was 60.4% (inactive).
O=C(Nc1cccc(Cl)c1)Nc1nccs1 was tested, and the growth was 92.6% (inactive).
For COc1ccc(C2=NN(C(=O)c3ccc(S(C)(=O)=O)cc3)C(c3ccc(OC)c(OC)c3)C2)c(OC)c1 (stereo not given), the growth was 93.9% (inactive).
For c1ccc([I+]c2ccccc2)cc1, the growth was 72.8% (inactive).
With Cc1ccc(C)c(C(O)(c2cc(C)ccc2C)C2(O)CCCCC2)c1 the growth was 104% (inactive).
In the case of COc1ccc(/C=C/C(=O)Nc2ccc(-c3nc4ccc(F)cc4s3)cc2)cc1, the growth is reported as 104% (inactive).
CCN(CC)CCSCCN(CC)CC was tested, and the growth was 109% (inactive).
For COc1ccc(Nc2nc3ccc(NC(=O)NC4CCCCC4)cc3[nH]c2=O)cc1, the growth was 96.1% (inactive).
For CCN(CC)CCN1CC(=O)Nc2cc(Cl)ccc21, the growth was 104% (inactive).
COC(=O)C(C(C[N+](=O)[O-])c1ccccc1)=P(c1ccccc1)(c1ccccc1)c1ccccc1 (stereo not given) was tested, and the growth was 94.3% (inactive).
For O=C1C(c2ccccc2)C2C=CC(C2)N1O (stereo not given), the growth was 102% (inactive).
For CCCCCCCCCCCCCC[n+]1ccc(C(N)=O)cc1, the growth was 58.8% (inactive).
In the case of CCOC(=O)N1C/C(=C/c2ccc(F)cc2)C(=O)/C(=C/c2ccc(F)cc2)C1, the growth is reported as 53.9% (inactive).
In the case of O=C(Nc1ccncc1)C(=O)c1cn(S(=O)(=O)c2cccc(Cl)c2)c2ccccc12, the growth is reported as 102% (inactive).
With CCCC(F)C(=O)O (stereo not given) the growth was 90.9% (inactive).
In the case of C#Cc1ccc(-n2c(/C=C/c3ccc(C(F)(F)F)cc3)nc3ncccc3c2=O)cc1, the growth is reported as 33.7% (inactive).
For CS(=O)(=O)Nc1ccc(Nc2c3ccccc3nc3cc(N)ccc23)cc1, the growth was 42% (inactive).
In the case of O=C(CCCCCCC(=O)Nc1cccnc1)NO, the growth is reported as 27.7% (inactive).
For COc1cc(C2CC(c3ccc(Nc4ccnc5cc(Cl)ccc45)cc3)=NN2c2ccc(Cl)cc2)cc(OC)c1OC (stereo not given), the growth was 75.8% (inactive).
In the case of COc1ccc(/C=C/C(=O)Nc2ccc(-c3nc4ccc(OC)cc4s3)cc2)cc1, the growth is reported as 112% (inactive).
For CCCCCCN1CCN(Cc2ccc(N(CC)CC)cc2)C(=O)C1=O, the growth was 32% (inactive).
With COc1ccc2c(c1)sc1nc(-c3ccccc3)c(-c3cccnc3)n12 the growth was 113% (inactive).
In the case of CSc1nc(=O)n(Cc2ccc(F)cc2)c(=O)n1Cc1ccc(C)cc1, the growth is reported as 112% (inactive).
O=C(/C=C/c1cc2ccccc2[nH]c1=O)c1ccc2c(c1)OCO2 was tested, and the growth was 92% (inactive).
CCN(CC)CCC(=O)Nc1cccc2c1C(=O)c1c(c(O)c3ccccc3c1O)C2=O was tested, and the growth was 56.7% (inactive).
For COc1cc(C(=C2O[C@@H]([C@H]3COC(C)(C)O3)[C@H]3OC(C)(C)O[C@@H]23)c2cc(OC)c(OC)c(OC)c2)cc(OC)c1OC, the growth was 103% (inactive).
In the case of ClCCOCCn1cnc2c(Cl)nc(Cl)nc21, the growth is reported as 89.9% (inactive).
In the case of CC(C)=CCc1cc(O)cc2c1OC(C=C(C)C)C1=C2C(=O)C2=C(C1=O)S(=O)(=O)CCN2 (stereo not given), the growth is reported as 5.2% (active).
With CC/C(=C(/c1ccc(OCCN(C)C)cc1)c1ccc(OC(=O)CCCCC(=O)c2c(C)[nH]c(/C=C3\N=C(c4ccc[nH]4)C=C3OC)c2C)cc1)c1ccccc1 the growth was 72.2% (inactive).
In the case of c1ccc(CNc2ncnc3scc(-c4cccs4)c23)nc1, the growth is reported as 86.3% (inactive).
With C[C@@H]1C=C2C(=O)O[C@@H]3CC[C@H](C1)[C@]23O the growth was 82.5% (inactive).
N#Cc1cc(-c2cc3ccccc3o2)oc1N was tested, and the growth was 2.76% (active).
Nc1ncn(C2OC(CO)C(O)C2O)c(=O)n1 (stereo not given) was tested, and the growth was -0.0643% (active).
With O=C1Nc2ccc(Cl)cc2/C1=C\c1c(-c2ccc(Cl)cc2)nc2sc(C3CC3)nn12 the growth was 61.3% (inactive).
With O=S(=O)(Nc1ccccn1)c1ccc(N=Nc2ccc(O)c3ncccc23)cc1 the growth was -11.8% (active).
COc1ccccc1/C=C/C(=O)c1ccccc1 was tested, and the growth was 91.9% (inactive).
